Hit rate of the full screen: of about 48,000 compounds, about 13,000 (27%) showed an effect of 50% or more. The list shows a part of the results.
Test system: Wolbachia pipientis
Assay: Anti-Wolbachia Cell-Based Screen
Type: functional
Parameters: scale not given: in the data most compounds retested in dose-response had high values
Details: 5 µM

Row | Compound | Percent Effect [%]
1 | Cc1ccc2cc(C3(O)CCN(C(=O)CN4CCCC4)CC3)ccc2n1 | -0.9065
2 | CNC(=O)Cc1noc(-c2cc3c(s2)CCCCCC3)n1 | -5.82
3 | COc1cc2c(cc1CNC(=O)C(C)n1ccnc1C(C)C)OCCO2 (stereo unspecified) | -1.746
4 | Cc1ccc(C(=O)NC2CCN(C)CC2)cc1N(C)S(C)(=O)=O | 12.36
5 | Cc1ncc(CN(C)Cn2nc(-c3ccccc3)oc2=O)s1 | 56.71
6 | CN(C)C(=O)Cn1c2c(ccc1=O)CCN(Cc1cnn(C)c1)CC2.O=C(O)C(F)(F)F | 120.2
7 | CCSc1cc(C(=O)N(Cc2cnn(C)c2)C(C)C)ccn1 | -10.41
8 | CC(O)CCn1ccc2[nH]c(=O)c(C#N)cc2c1=O (stereo unspecified) | -44.58
9 | CN1C[C@@H]2CN(C(=O)C3CC=CC3)C[C@@H]2C1=O | -1.664
10 | O=C(CS(=O)(=O)Cc1nnnn1C1CC1)NCC1CC1 | -6.472
11 | Cc1cccc(CN2CCC3(CCCN(C(=O)N(C)C)C3)C2=O)n1.O=C(O)C(F)(F)F (stereo unspecified) | -4.614
12 | Cc1ccc([C@@H]2CN(C(=O)c3ccon3)C[C@H]2NC(=O)C2CC2)cc1 | -0.9032
13 | COc1ccccc1C(=O)N1CC(=O)N(CC(C)C)CC(O)C1 (stereo unspecified) | 116.8
14 | CCCc1nc(C)c(CNc2nc(C)nc3onc(C)c23)s1 | 18.49
15 | CCc1cc(NC(=O)c2cccc(OCC(F)(F)F)n2)[nH]n1 | -13.74
16 | CCN(Cc1nc(-c2ccco2)no1)Cc1cccc2c1OCO2 | -4.038
17 | CCc1c(C(=O)N2CCC3(CC(=O)NC3=O)C2)csc1C (stereo unspecified) | 4.433
18 | Cc1nc(C(=O)N2CCN(S(C)(=O)=O)[C@@H]3CS(=O)(=O)C[C@@H]32)cs1 | -1.846
19 | Cn1ccnc1C(=O)N1C[C@@H]2CCN(c3cnccn3)C[C@@H]2C1.O=C(O)C(F)(F)F | -15.62
20 | CCSCCn1c(=O)n(Cc2ccc(F)cc2)c2ncc(C(=O)O)cc21 | -21.36
21 | CC(C(=O)N(C)Cc1nnc2n1CCC2)S(C)(=O)=O (stereo unspecified) | 0.343
22 | CC1CCC(NS(=O)(=O)CC(=O)Nc2ccccc2N2CCCC2)CC1 (stereo unspecified) | 3.293
23 | Cc1nn(C)c(C)c1CC(=O)NCc1cccnc1N1CCOCC1 | 92.54
24 | O=C1CCCN1Cc1nnc2n1CCCN(C(=O)c1ccc[nH]1)C2 | 114.8
25 | COc1c(CNCc2cccnc2N2CCN(C)CC2)c(C)nn1C | 102
26 | COCC(=O)N1CCC2(CC(C(=O)NCc3cccnc3)=NO2)C1 (stereo unspecified) | -9.027

Row | Compound | Percent Effect [%]
27 | CCn1cc(CN2CCCN(C(=O)C3(C)CCOCC3)CC2)cn1 | 8.44
28 | Cc1nsc(NC(=O)NC2CCOCC2)n1 | 5.232
29 | CN1CCC(Cc2noc(-c3cccc(OCC(N)=O)c3)n2)CC1 | 14.54
30 | O=C(NC1CCCN(CCCc2ccccc2)C1)C1=CCCCC1 (stereo unspecified) | 81.9
31 | CCCN1CCC(CC(=O)N2CCC(C(O)c3nccn3C)CC2)CC1 (stereo unspecified) | 109.9
32 | CN(C)Cc1cnc(CC2CCN(CCc3ccccc3)CC2)cn1 | 90.66
33 | Cn1cc(C(=O)N2CCCN(C3Cc4ccccc4C3)CC2)cn1 | -3.221
34 | CCCn1nc2c(cc1=O)CN(CCCS(N)(=O)=O)CC2 | -2.42
35 | CCC(C)(C)NC(=O)Cn1nc(C)nc1-c1cccc(C)c1 | -9.782
36 | CN(CCc1ccccn1)C(=O)C(c1cccnc1)N1CCOCC1 (stereo unspecified) | 2.073
37 | OC(CN1CCOCC1)c1cc(Cl)ccc1Cl (stereo unspecified) | 1.615
38 | CNC(=O)NC(=O)CNC(CC(F)(F)F)c1ccc(F)cc1 (stereo unspecified) | 13.05
39 | Cn1cc(-c2noc(C3(C)CCOCC3)n2)cn1 | -4.622
40 | CCNC(=O)[C@@H]1CCCN1C1(C(=O)NC)CCCCC1.Cl | 1.197
41 | CC(C)Oc1cc(N2CC[C@@H](N3CCOCC3)[C@H](O)C2)nc(N)n1 | -17.76
42 | CN(Cc1ccc(C2CC(=O)Nc3n[nH]cc32)o1)S(C)(=O)=O (stereo unspecified) | 5.804
43 | COC(=O)c1ccc(N2CCN(C(=O)c3ccn(C)c(=O)c3)CC2)cc1 | 7.353
44 | NCC(=O)N1CCC(c2cccc(Oc3ccccc3)n2)CC1 | 130.3
45 | COCC1CC2(CCN(C(=O)c3cccn3C)CC2)CN1C(C)C (stereo unspecified) | -8.006
46 | O=C(Cc1cccnc1)N1CCC(c2nnc(-c3ccccn3)o2)CC1 | 116.7
47 | COc1cc(CNCc2ccc(C(C)O)cc2)cc2c1OCO2 (stereo unspecified) | 0.7709
48 | CC(C)c1nc(C2CCCN(C(=O)CN3CCN(C)CC3)C2)no1 (stereo unspecified) | -17.54
49 | O=C(O)C(c1ccc2c(c1)OCCO2)N1CCC(N2CCSCC2)CC1 (stereo unspecified) | 114.8
50 | Cc1cnn(CC2CCCN2C(=O)c2cn(C)c3ccccc23)c1 (stereo unspecified) | 141.3
51 | COc1ccc([C@@H]2CN(c3cnccn3)C[C@H]2N(C)C)cc1 | 6.916
52 | Cc1cccc(CN2C(=O)CC[C@@H]3[C@H]2CCN3Cc2ccc(F)cc2)n1.O=C(O)C(F)(F)F.O=C(O)C(F)(F)F | -9.661

Row | Compound | Percent Effect [%]
53 | Cn1cc(CN(C(=O)c2ccc(O)c(Cl)c2)C2CC2)cn1 | 100.3
54 | COc1cc(N2CC[C@@H]3O[C@@H](C(=O)NCCN(C)C)C[C@@H]32)ncn1 | 104.9
55 | CC(C)NC(=O)Nc1ccccc1CN1CCOCC1 | 8.436
56 | Cc1cc(C)nc(C2CCCN2C(=O)c2cnco2)n1 (stereo unspecified) | 140.7
57 | COc1ccccc1CCNC(=O)N1CCCC(c2nncn2C)C1 (stereo unspecified) | 0.4535
58 | CN1CCN(C(=O)c2cnc3c(cnn3C3CCCC3)c2)CC1 | 4.55
59 | CCS(=O)(=O)CC(=O)Nc1ccccc1N1CCc2ccccc21 | -1.356
60 | O=C(CN(Cc1ccco1)C1CC1)Nc1ccc(Br)cn1 | 5.807
61 | CN(C)CCN1CCO[C@H]2CN(C(=O)N(C)C)C[C@H]21.O=C(O)C(F)(F)F.O=C(O)C(F)(F)F | 6.005
62 | CCn1nc(CC(C)C)cc1C(=O)N1CCC(n2cnnc2)CC1 | 19.79
63 | Cc1ccc(CN2CCN(CC3CC3)[C@@H]3CS(=O)(=O)C[C@@H]32)cc1C | -7.096
64 | CSc1cccc(CC(=O)N[C@@H]2CCNC[C@H]2O)c1 | -1.267
65 | CS(=O)(=O)N1CCC(C(=O)N2CCC(Cn3cccn3)CC2)CC1 | -10.97
66 | COc1cccc2cc(CNC(C)(C)C(=O)N3CCC(O)CC3)oc12 | -3.796
67 | CN(Cc1cccs1)C(=O)CN1CCCC(Cn2cncn2)C1 (stereo unspecified) | 104.7
68 | COc1ccc(F)cc1S(=O)(=O)N1CCN(CCn2ccnc2)CC1 | 123.5
69 | COCc1cccc(C(=O)N(C)Cc2ncc(C)c(OC)c2C)c1 | 6.137
70 | CC(c1ccco1)n1cc(-c2cc(CN3CCCC3)cs2)nn1 (stereo unspecified) | 21.85
71 | Cc1ccc2nc(CN3CCCCC3CCN3CCOCC3)cn2c1 (stereo unspecified) | 98.48
72 | O=S1(=O)C[C@@H]2[C@H](C1)N(Cc1ncc[nH]1)CCN2C/C=C/c1ccccc1 | -2.971
73 | NC(=O)NC(=O)CCN1CCCN(c2nccs2)CC1 | -3.66
74 | CCOCC1CN(C(=O)c2cccs2)Cc2cnn(CC3CC3)c21 (stereo unspecified) | 108.8
75 | Fc1ccc(-c2nnc(CN3CCOC(Cn4cncn4)C3)o2)cc1 (stereo unspecified) | -1.88
76 | COc1ccccc1C(=O)N1CC(=O)N(CC2CC2)CC(O)C1 (stereo unspecified) | 108.3

Source: ChEMBL document CHEMBL3988442, “University of Dundee, Small-Polar-MMV Screening Library” (2021)
